Tests used:
Experiment in all cases: thermal shift delta Tm vs DMSO control; higher = stronger stabilization (binding)
Settings in all cases: 12.5 µM; protein concentration 2 µM
LOC_OS01G01410-cb001 = test system: LOC_OS01G01410-cb001
How it was run: (§1)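 Thermal shift values come from differential scanning fluorimetry on purified rice kinase domains made in E. coli, with melting temperatures obtained from Boltzmann fits. Samples of 19.5 μl held 2 μM kinase, 100 mM potassium phosphate pH 7.5, 150 mM NaCl, 10% glycerol, 5 × SYPRO Orange and compound in DMSO, and were heated from 25°C to 95°C at 0.05°C/s. Each shift is a triplicate mean relative to the DMSO-only protein sample.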

LOC_OS01G02750-cb003 = test system: LOC_OS01G02750-cb003
How it was run: as §1

LOC_OS01G10900-cb004 = test system: LOC_OS01G10900-cb004
How it was run: as §1

LOC_OS01G13800-cb001 = test system: LOC_OS01G13800-cb001
How it was run: as §1

LOC_OS01G14860-cb001 = test system: LOC_OS01G14860-cb001
How it was run: as §1

LOC_OS01G21960-cb002 = test system: LOC_OS01G21960-cb002
How it was run: as §1

LOC_OS01G39600-cb002 = test system: LOC_OS01G39600-cb002
How it was run: as §1

LOC_OS01G48390-cb002 = test system: LOC_OS01G48390-cb002
How it was run: as §1

LOC_OS01G51400-cb002 = test system: LOC_OS01G51400-cb002
How it was run: as §1

LOC_OS01G52050-cb004 = test system: T1, LOC_OS01G52050-cb004
T1 sequence (whole entry): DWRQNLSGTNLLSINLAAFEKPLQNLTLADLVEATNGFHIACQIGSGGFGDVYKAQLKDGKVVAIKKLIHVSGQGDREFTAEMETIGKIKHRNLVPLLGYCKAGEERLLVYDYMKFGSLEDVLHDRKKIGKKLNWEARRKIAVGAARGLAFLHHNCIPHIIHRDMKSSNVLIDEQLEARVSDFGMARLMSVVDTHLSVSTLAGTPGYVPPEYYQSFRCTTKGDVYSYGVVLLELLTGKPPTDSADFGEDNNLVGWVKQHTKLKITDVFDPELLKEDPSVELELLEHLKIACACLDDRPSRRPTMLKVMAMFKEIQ
How it was run: as §1

LOC_OS01G57100-cb003 = test system: LOC_OS01G57100-cb003
How it was run: as §1

LOC_OS01G60330-cb001 = test system: LOC_OS01G60330-cb001
How it was run: as §1

LOC_OS01G60700-cb002 = test system: LOC_OS01G60700-cb002
How it was run: as §1

LOC_OS01G63280-cb003 = test system: LOC_OS01G63280-cb003
How it was run: as §1

LOC_OS01G67340-cb003 = test system: LOC_OS01G67340-cb003
How it was run: as §1

LOC_OS01G70970-cb002 = test system: LOC_OS01G70970-cb002
How it was run: as §1

LOC_OS02G07810-cb001 = test system: LOC_OS02G07810-cb001
How it was run: as §1

LOC_OS02G08530-cb003 = test system: LOC_OS02G08530-cb003
How it was run: as §1

LOC_OS02G14120-cb001 = test system: LOC_OS02G14120-cb001
How it was run: as §1

LOC_OS02G17970-cb001 = test system: LOC_OS02G17970-cb001
How it was run: as §1
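Also: purified Escherichia coli-expressed rice kinase domain construct.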

Row | SMILES | thermal shift delta Tm (LOC_OS01G01410-cb001) | thermal shift delta Tm (LOC_OS01G02750-cb003) | thermal shift delta Tm (LOC_OS01G10900-cb004) | thermal shift delta Tm (LOC_OS01G13800-cb001) | thermal shift delta Tm (LOC_OS01G14860-cb001) | thermal shift delta Tm (LOC_OS01G21960-cb002) | thermal shift delta Tm (LOC_OS01G39600-cb002) | thermal shift delta Tm (LOC_OS01G48390-cb002) | thermal shift delta Tm (LOC_OS01G51400-cb002) | thermal shift delta Tm (LOC_OS01G52050-cb004) | thermal shift delta Tm (LOC_OS01G57100-cb003) | thermal shift delta Tm (LOC_OS01G60330-cb001) | thermal shift delta Tm (LOC_OS01G60700-cb002) | thermal shift delta Tm (LOC_OS01G63280-cb003) | thermal shift delta Tm (LOC_OS01G67340-cb003) | thermal shift delta Tm (LOC_OS01G70970-cb002) | thermal shift delta Tm (LOC_OS02G07810-cb001) | thermal shift delta Tm (LOC_OS02G08530-cb003) | thermal shift delta Tm (LOC_OS02G14120-cb001) | thermal shift delta Tm (LOC_OS02G17970-cb001)
1 | CC(C)CCN1c2nc(Nc3cc(F)c(O)c(F)c3)ncc2N(C)C(=O)C1C (stereo not given) | 2.96 °C | 1.52 °C | 2.63 °C | 0.08 °C | 3.74 °C | 1.92 °C | 3.67 °C | 1.58 °C | 0.67 °C | 5.38 °C | 1.71 °C | 6.27 °C | 2.07 °C | 7.85 °C | 8.73 °C | 4.67 °C | 1.13 °C | 2.78 °C | 3.11 °C | 1.38 °C
2 | Fc1ccc2[nH]ccc2c1-c1nc(N2CCOCC2)c2sc(CN3CCN(CC4CC4)CC3)cc2n1 | 0.26 °C | 0.77 °C | 2.96 °C | -0.36 °C | 0.37 °C | -0.01 °C | -0.27 °C | 0.62 °C | -0.02 °C | 0.03 °C | 1.16 °C | 0.82 °C | 1.22 °C | 0.86 °C | 0.95 °C | 0.31 °C | 0.15 °C | 0.45 °C | 0.72 °C | 0.68 °C
3 | COc1cc2ncnc(Sc3nnc(C)s3)c2cc1OC | 1.2 °C | 0.37 °C | 0.57 °C | -0.34 °C | 0.11 °C | 0.06 °C | -0.24 °C | 2.02 °C | 0.02 °C | 0.91 °C | 0.73 °C | 0.26 °C | 0.74 °C | -0.21 °C | 0.41 °C | -0.08 °C | -0.06 °C | 0.96 °C | 2.55 °C | -0.07 °C
4 | Cn1cc(-c2ccc3ncc(Cc4ccc5ncccc5c4)n3n2)cn1 | 0.75 °C | 0.95 °C | 6.36 °C | 0.22 °C | 0.23 °C | 0.62 °C | 0.86 °C | 1.24 °C | 0.47 °C | 0.62 °C | 0.9 °C | 1.91 °C | 0.96 °C | 0.15 °C | 0.76 °C | 0.25 °C | 1.07 °C | 1.43 °C | 2.22 °C | 0.32 °C
5 | CN(C)C[C@@H]1CCn2cc(c3ccccc32)C2=C(C(=O)NC2=O)c2cn(c3ccccc23)CCO1 | 1.3 °C | 0.71 °C | 0.95 °C | 1.16 °C | 2.41 °C | 2.83 °C | 2.85 °C | 0.62 °C | -0.02 °C | -0.62 °C | 2.1 °C | 0.51 °C | 2.42 °C | 0.43 °C | 0.03 °C | 0.53 °C | 0.54 °C | 1.19 °C | 2.29 °C | 1.69 °C
6 | CC(C)[C@H](CO)Nc1nc(Nc2cccc(Cl)c2)c2ncn(C(C)C)c2n1 [Purvalanol A] | 1.58 °C | 3.04 °C | 0.07 °C | -0.49 °C | 1.34 °C | 2.18 °C | -0.08 °C | 2.56 °C | 0.45 °C | 5 °C | 2.77 °C | 5.05 °C | 0.1 °C | 0.46 °C | 3.08 °C | 3.68 °C | 0.09 °C | 4.08 °C | 1.7 °C | 0.39 °C
7 | CN1CCN(c2ccc(-c3ccncc3-c3cc(F)c(O)c(F)c3)cc2)CC1 | 0.42 °C | 0.81 °C | -0.45 °C | 0.02 °C | 0.46 °C | 0.1 °C | -0.43 °C | -0.15 °C | 0.11 °C | 0.14 °C | 0.87 °C | 1.02 °C | 0.66 °C | 0.31 °C | 0.24 °C | 0.16 °C | 0.06 °C | 0.29 °C | 1.22 °C | 0.89 °C
8 | CC(C)(C)c1ccc(S(=O)(=O)/C=C/C#N)cc1 | -0.73 °C | -1.97 °C | -1.97 °C | 0.14 °C | -0.21 °C | 1.29 °C | -0.46 °C | 0.36 °C | 0.18 °C | -3.59 °C | 3.12 °C | -0.21 °C | 1.42 °C | -3.74 °C | 0.12 °C | -4.09 °C | 0.63 °C | 1.02 °C | -0.46 °C | 5.71 °C
9 | Cc1cc(C)c(/C=C2\C(=O)Nc3ccccc32)[nH]1 [Semaxanib (SU5416)] | 2.4 °C | 1.81 °C | 0.7 °C | -0.49 °C | 0.24 °C | 1.45 °C | 0.58 °C | 1.2 °C | 0.58 °C | 1.59 °C | 1.1 °C | 6.76 °C | 1.12 °C | 0.7 °C | 2.32 °C | 2.72 °C | 1.03 °C | 3.63 °C | 3.06 °C | 1.09 °C
10 | Cc1c[nH]c2nc(Nc3ccc(N4CCN(C)CC4)c(F)c3)nc(-c3cccc(CC#N)c3)c12 | 6.3 °C | 6.99 °C | 3.64 °C | 0.12 °C | 5.41 °C | 4.45 °C | 9.35 °C | 5.5 °C | 1.14 °C | 13.5 °C | 5.04 °C | 11.8 °C | 1.98 °C | 3.25 °C | 11.9 °C | 8.75 °C | 1.04 °C | 6.49 °C | 15.2 °C | 1.24 °C
11 | Cc1cnc(Nc2ccc(OCCN3CCCC3)cc2)nc1Nc1cccc(S(=O)(=O)NC(C)(C)C)c1 | 1.71 °C | 0.69 °C | 0.57 °C | -0.28 °C | 1.28 °C | 2.52 °C | 5.09 °C | 0.66 °C | 0.43 °C | 2.51 °C | 2.1 °C | 1.83 °C | 0.56 °C | 0.21 °C | 0.84 °C | 2.94 °C | 0.5 °C | 2.64 °C | 7.4 °C | 0.44 °C
12 | NC(=O)Nc1cc(-c2cccc(F)c2)sc1C(=O)N[C@H]1CCCNC1 | 0.37 °C | 5.35 °C | 0.3 °C | 0.24 °C | 0.9 °C | 3.38 °C | 0.2 °C | 0.65 °C | 0.08 °C | 11.6 °C | 4.78 °C | 1.93 °C | 0.65 °C | 0.86 °C | 0.78 °C | 1.89 °C | 1.56 °C | 5.46 °C | 8.74 °C | 0.89 °C
13 | CCS(=O)(=O)Nc1ccc2c(c1)/C(=C(/Nc1ccc(CN3CCCCC3)cc1)c1ccccc1)C(=O)N2 [Hesperadin] | 1.67 °C | 4.74 °C | 0.26 °C | -0.97 °C | 4.63 °C | 3.67 °C | 7.78 °C | 0.03 °C | 0.3 °C | 6.95 °C | 1.29 °C | 4.08 °C | 0.7 °C | 1.11 °C | 6.7 °C | 9.09 °C | 1.1 °C | 5.73 °C | 13 °C | 0.3 °C

From the supplement of paper PMC9694430
